From the supplement of paper PMC8728848
Shown is part of a subset that was picked to be rich in the strongest signals.

Key:
Experiment in all cases: glycan array binding signal (z-score within array); higher = stronger binding
Conditions in all cases: glycan notation: IUPAC condensed, linker removed
[1] = target: Fuc(a1-2)Gal(b1-3)GalNAc(b1-3)Gal
In short: (§1)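 Columns mapping to the same glycan were averaged after glycan names were converted to IUPAC-condensed notation. The data come from 3228 arrays in the Consortium for Functional Glycomics database, limited to those with an available protein sequence. Binding is reported as a within-array Z-score averaged across arrays of one protein sequence and across linkers.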

[2] = target: Fuc(a1-2)Gal(b1-3)GlcNAc(b1-3)[Gal(b1-4)GlcNAc(b1-6)]Gal(b1-4)Glc
In short: as §1

[3] = target: Fuc(a1-2)Gal(b1-4)GlcNAc6S
In short: as §1

[4] = target: Fuc(a1-2)Gal(b1-4)[Fuc(a1-3)]GlcNAc(b1-2)Man(a1-3)[Fuc(a1-2)Gal(b1-4)[Fuc(a1-3)]GlcNAc(b1-2)Man(a1-6)]Man(b1-4)GlcNAc(b1-4)[Fuc(a1-6)]GlcNAc
In short: as §1

[5] = target: Fuc(a1-2)Gal6S(b1-3)GlcNAc6S
In short: as §1

[6] = target: Fuc(a1-2)[Gal(a1-3)]Gal(b1-3)GlcNAc
In short: as §1

[7] = target: Fuc(a1-2)[Gal(a1-3)]Gal(b1-4)GlcNAc
In short: as §1

[8] = target: Fuc(a1-2)[Gal(a1-3)]Gal(b1-4)GlcNAc(b1-6)GalNAc
In short: as §1

[9] = target: Fuc(a1-3)[Gal(b1-4)]Glc6S
In short: as §1

[10] = target: Fuc(a1-3)[Gal(b1-4)]GlcNAc(b1-6)GalNAc
In short: as §1

[11] = target: Fuc(a1-3)[Gal3S(b1-4)]Glc
In short: as §1

[12] = target: Gal(a1-3)Gal(b1-4)GlcNAc(b1-2)Man
In short: as §1

Gal(b1-3)GlcNAc = target: Gal(b1-3)GlcNAc
In short: as §1

[13] = target: Gal(b1-3)GlcNAc(a1-3)Gal(b1-4)GlcNAc
In short: as §1

[14] = target: Gal(b1-3)GlcNAc(b1-2)[Gal(b1-3)GlcNAc(b1-6)]Man(a1-6)[Gal(b1-3)GlcNAc(b1-2)Man(a1-3)]Man(b1-4)GlcNAc(b1-4)GlcNAc
In short: as §1

[15] = target: Gal(b1-3)GlcNAc(b1-3)Gal(b1-4)GlcNAc(b1-2)[Gal(b1-3)GlcNAc(b1-3)Gal(b1-4)GlcNAc(b1-6)]Man(a1-6)[Gal(b1-3)GlcNAc(b1-3)Gal(b1-4)GlcNAc(b1-2)Man(a1-3)]Man(b1-4)GlcNAc(b1-4)[Fuc(a1-6)]GlcNAc
In short: as §1

[16] = target: Gal(b1-3)[Fuc(a1-4)]GlcNAc(b1-2)Man
In short: as §1

[17] = target: Gal(b1-3)[Fuc(a1-4)]GlcNAc(b1-3)Gal(b1-3)[Fuc(a1-4)]GlcNAc
In short: as §1

[18] = target: Gal(b1-4)GlcNAc(b1-2)Man(a1-3)[Man(a1-6)]Man(b1-4)GlcNAc(b1-4)GlcNAc
In short: as §1

[19] = target: Gal3S(b1-4)[Fuc(a1-3)]Glc6S
In short: as §1

Gal3S4S(b1-4)GlcNAc = target: Gal3S4S(b1-4)GlcNAc
In short: as §1

Gal3S6S(b1-4)GlcNAc = target: Gal3S6S(b1-4)GlcNAc
In short: as §1

Gal6S(b1-3)GlcNAc = target: Gal6S(b1-3)GlcNAc
In short: as §1

Gal6S(b1-3)GlcNAc6S = target: Gal6S(b1-3)GlcNAc6S
In short: as §1

Gal6S(b1-4)GlcNAc6S = target: Gal6S(b1-4)GlcNAc6S
In short: as §1

GalNAc(a1-3)Gal = target: GalNAc(a1-3)Gal
In short: as §1

[20] = target: GalNAc(b1-3)Gal(a1-6)Gal(b1-4)Glc
In short: as §1

[21] = target: GlcNAc(a1-3)Gal(b1-4)GlcNAc
In short: as §1

[22] = target: GlcNAc(a1-4)Gal(b1-3)GlcNAc
In short: as §1

[23] = target: GlcNAc(a1-4)Gal(b1-4)GlcNAc(b1-3)Gal(b1-4)[Fuc(a1-3)]GlcNAc(b1-3)Gal(b1-4)[Fuc(a1-3)]GlcNAc
In short: as §1

[24] = target: GlcNAc(b1-2)Gal(b1-3)GalNAc
In short: as §1

[25] = target: Man(a1-3)[Man(a1-6)]Man(a1-6)[Man(a1-2)Man(a1-3)]Man(b1-4)GlcNAc(b1-4)GlcNAc
In short: as §1

[26] = target: Man(a1-3)[Man(a1-6)]Man(a1-6)[Man(a1-3)]Man
In short: as §1

[27] = target: Neu5Ac(a2-3)Gal(b1-3)GlcNAc(b1-2)Man(a1-3)[Neu5Ac(a2-3)Gal(b1-3)GlcNAc(b1-2)Man(a1-6)]Man(b1-4)GlcNAc(b1-4)GlcNAc
In short: as §1

Neu5Ac(a2-3)Gal(b1-4)Glc = target: Neu5Ac(a2-3)Gal(b1-4)Glc
In short: as §1

[28] = target: Neu5Ac(a2-3)Gal(b1-4)GlcNAc(b1-2)Man
In short: as §1

[29] = target: Neu5Ac(a2-3)Gal(b1-4)GlcNAc(b1-2)[Neu5Ac(a2-3)Gal(b1-4)GlcNAc(b1-4)]Man(a1-3)[GlcNAc(b1-4)][Neu5Ac(a2-3)Gal(b1-4)GlcNAc(b1-2)[Neu5Ac(a2-3)Gal(b1-4)GlcNAc(b1-6)]Man(a1-6)]Man(b1-4)GlcNAc(b1-4)GlcNAc
In short: as §1

[30] = target: Neu5Ac(a2-3)Gal(b1-4)GlcNAc(b1-2)[Neu5Ac(a2-3)Gal(b1-4)GlcNAc(b1-4)]Man(a1-3)[GlcNAc(b1-4)][Neu5Ac(a2-3)Gal(b1-4)GlcNAc(b1-4)Man(a1-6)]Man(b1-4)GlcNAc(b1-4)GlcNAc
In short: as §1

[31] = target: Neu5Ac(a2-3)Gal(b1-4)[Fuc(a1-3)]GlcNAc(b1-2)Man
In short: as §1

[32] = target: Neu5Ac(a2-3)[Neu5Ac(a2-6)]GalNAc
In short: as §1

[33] = target: Neu5Ac(a2-6)Gal(b1-4)GlcNAc(b1-2)Man(a1-3)Man(b1-4)GlcNAc(b1-4)GlcNAc
In short: as §1

[34] = target: Neu5Ac(a2-6)GalNAc(b1-4)GlcNAc
In short: as §1

Neu5Ac(a2-8)Neu5Ac = target: Neu5Ac(a2-8)Neu5Ac
In short: as §1

[35] = target: Neu5Ac(a2-8)Neu5Ac(a2-3)Gal(b1-4)GlcNAc
In short: as §1

[36] = target: Neu5Ac(a2-8)Neu5Ac(a2-8)Neu5Ac(a2-3)[GalNAc(b1-4)]Gal(b1-4)Glc
In short: as §1

Neu5Gc(a2-3)Gal(b1-4)Glc = target: Neu5Gc(a2-3)Gal(b1-4)Glc
In short: as §1

[37] = target: Neu5Gc(a2-3)Gal(b1-4)GlcNAc(b1-3)Gal(b1-4)GlcNAc(b1-2)Man(a1-3)[Neu5Gc(a2-3)Gal(b1-4)GlcNAc(b1-3)Gal(b1-4)GlcNAc(b1-2)Man(a1-6)]Man(b1-4)GlcNAc(b1-4)GlcNAc
In short: as §1

Neu5Gc(a2-6)GalNAc = target: Neu5Gc(a2-6)GalNAc
In short: as §1

B1: Epa3to2 (Candida glabrata) (protein)
chain: MGSSHHHHHHSSGLVPRGSHMKRELSSQNPFGYPIGCSPQDVAIIPGLTMELYSYPIVSGTPPNCYDASYVDPEYPRTGYLKRKMVGKSTGVTGNLNYKYSVEKACMVKYGNLPAGYNYNEPLTVSNFTMILYGYFKAQTTGLHTFFVNADDLLYINFGAGNAFDCCKREDSKTKLGEYVAYDIWHVDSSKNKVSLFLEKDLYYPIRMFFNNRDNNSSLDLSFSVNGATDQISDFSGYLYSVPDQPDTCPAHIGYDTTCR
[1]
  glycan array binding signal (z-score): 3.03
[2]
  glycan array binding signal (z-score): 1.2
[3]
  glycan array binding signal (z-score): -0.709
[4]
  glycan array binding signal (z-score): 2.47
[5]
  glycan array binding signal (z-score): 2.11
[6]
  glycan array binding signal (z-score): -0.392
[7]
  glycan array binding signal (z-score): -0.27
[8]
  glycan array binding signal (z-score): -0.714
[9]
  glycan array binding signal (z-score): 0.316
[10]
  glycan array binding signal (z-score): -1.35
[11]
  glycan array binding signal (z-score): 0.878
[12]
  glycan array binding signal (z-score): -0.911
Gal(b1-3)GlcNAc
  glycan array binding signal (z-score): -0.751
[13]
  glycan array binding signal (z-score): -0.807
[14]
  glycan array binding signal (z-score): 0.52
[15]
  glycan array binding signal (z-score): 0.293
[16]
  glycan array binding signal (z-score): 0.761
[17]
  glycan array binding signal (z-score): -1.46
[18]
  glycan array binding signal (z-score): 0.07
[19]
  glycan array binding signal (z-score): 0.958
Gal3S4S(b1-4)GlcNAc
  glycan array binding signal (z-score): -0.354
Gal3S6S(b1-4)GlcNAc
  glycan array binding signal (z-score): 2.42
Gal6S(b1-3)GlcNAc
  glycan array binding signal (z-score): 0.814
Gal6S(b1-3)GlcNAc6S
  glycan array binding signal (z-score): 3.65
Gal6S(b1-4)GlcNAc6S
  glycan array binding signal (z-score): 2.45
GalNAc(a1-3)Gal
  glycan array binding signal (z-score): 1.49
[20]
  glycan array binding signal (z-score): 1.12
[21]
  glycan array binding signal (z-score): -1.07
[22]
  glycan array binding signal (z-score): -1.92
[23]
  glycan array binding signal (z-score): 2.65
[24]
  glycan array binding signal (z-score): -1.16
[25]
  glycan array binding signal (z-score): 3.92
[26]
  glycan array binding signal (z-score): 0.52
[27]
  glycan array binding signal (z-score): -0.658
Neu5Ac(a2-3)Gal(b1-4)Glc
  glycan array binding signal (z-score): 7.38
[28]
  glycan array binding signal (z-score): 2.24
[29]
  glycan array binding signal (z-score): 1.37
[30]
  glycan array binding signal (z-score): -0.302
[31]
  glycan array binding signal (z-score): -0.793
[32]
  glycan array binding signal (z-score): -1.13
[33]
  glycan array binding signal (z-score): 2.19
[34]
  glycan array binding signal (z-score): -0.698
Neu5Ac(a2-8)Neu5Ac
  glycan array binding signal (z-score): 1.01
[35]
  glycan array binding signal (z-score): 0.968
[36]
  glycan array binding signal (z-score): 0.534
Neu5Gc(a2-3)Gal(b1-4)Glc
  glycan array binding signal (z-score): 0.038
[37]
  glycan array binding signal (z-score): -0.277
Neu5Gc(a2-6)GalNAc
  glycan array binding signal (z-score): 2.12
